Gal4-VP16 FLuc: VP16 counterscreen qHTS for inhibitors of ROR gamma transcriptional activity. 310,000 tested, 3.5% active. Potency, µM (doses to about 53.6 µM), without a hit: top-dose activity, negative = inhibition, usual class: inhibitors. AID 2546, 2010. Drosophila S2 Gal4-VP16 UAS-luciferase, luminescence, 20 h;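 also: Gal4-VP16 expression switched on by copper sulfate through the metallothionein promoter; potency is read from the fitted curve at half-maximal effect; nearly all actives have a fitted effect of over 50% in size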
IL1B secr inh: qHTS for Inhibitors of Inflammasome Signaling: IL-1-beta AlphaLISA Primary Screen. THP-1 LPS/ATP IL-1B secretion, AlphaLISA, 16 h; active compounds read low. activity change, % at 57.5 µM. 360,000 tested, 4.7% active; in the data active = activity change below about -50%; inconclusive = mostly about -30% to -49%
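Secreted IL-1B measured by AlphaLISA bead assay after 16 h compound exposure of THP-1 cells; compounds (final up to 57.5 uM) added 1 h before LPS (250 ng/mL) and ATP (1.25 mM) stimulation; lower signal means less secretion.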
RORgamma inh: qHTS for inhibitors of ROR gamma transcriptional activity; Nuclear receptor ROR-gamma (Mus musculus), P51450; Drosophila S2 Gal4-RORgamma UAS-luciferase reporter, 20 h; Potency, µM (highest dose often 53.6 µM), for the others: top-dose activity change, negative = inhibition, usual class: inhibitors; 310,000 tested, 5.4% active; AID 2551, 2010; also: potency is read from the fitted curve at half-maximal effect; nearly all actives have a fitted effect of over 60% in size
Target sequence (P51450 whole entry, looked up, the tested form may be a part): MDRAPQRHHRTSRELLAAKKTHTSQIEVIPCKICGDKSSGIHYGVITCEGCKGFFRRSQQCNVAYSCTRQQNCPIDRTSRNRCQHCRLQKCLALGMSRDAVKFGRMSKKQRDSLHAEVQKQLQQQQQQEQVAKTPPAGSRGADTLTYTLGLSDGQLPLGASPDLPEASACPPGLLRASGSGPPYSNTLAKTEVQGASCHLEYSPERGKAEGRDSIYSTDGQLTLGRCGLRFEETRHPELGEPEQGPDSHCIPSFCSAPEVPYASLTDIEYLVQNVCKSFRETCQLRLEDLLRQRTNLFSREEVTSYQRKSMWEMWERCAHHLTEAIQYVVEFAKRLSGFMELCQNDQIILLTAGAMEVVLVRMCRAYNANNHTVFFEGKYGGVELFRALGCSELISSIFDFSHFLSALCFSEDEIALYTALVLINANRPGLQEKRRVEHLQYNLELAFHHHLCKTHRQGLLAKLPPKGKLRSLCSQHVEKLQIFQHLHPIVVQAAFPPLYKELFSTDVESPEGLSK
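Drosophila Schneider cells stably carrying a metallothionein-driven Gal4 DBD–ROR gamma fusion and a UAS-Photinus luciferase reporter were exposed to compound for 1 hr, then induced with copper sulfate (700 uM final) for 20 hr at ambient temperature before luminescence reading.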
ELG1 DNA repair: qHTS screen for small molecules that inhibit ELG1-dependent DNA repair in human embryonic kidney (HEK293T) cells expressing luciferase-tagged ELG1; 330,000 tested, 2.3% active; HEK293T ELG1-luciferase reporter, luminescence, 16 h; DNA damage induced by 5-fluorouridine; AID 504467, 2011; Potency, µM (highest dose often 46.1 µM), inactives show top-dose activity change, negative = inhibition, actives largely listed as inhibitors; also: potency is read from the fitted curve at half-maximal effect; nearly all actives have a fitted effect of over 55% in size
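Cells (2,000 per well) received 5-fluorouridine plus test compound or DMSO and were incubated 16 hr at 37 °C, 5% CO2. Luciferase activity was read by luminescence 30 min after ONE-Glo addition; signal suppression marked inhibition of damage-induced ELG1 function.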
TDP1 cell CPT: qHTS for Inhibitors of human tyrosyl-DNA phosphodiesterase 1 (TDP1): qHTS in cells in presence of CPT; 420,000 tested, 12% active; chicken DT40 Tdp1-/-;hTDP1 cells + 20 nM CPT, ATP luminescence, 48 h; Potency, µM (doses to about 46.2 µM), for inactives: top-dose activity change, negative = growth inhibition, most hits filed as inhibitors; AID 686979, 2013; also: potency is read from the fitted curve at half-maximal effect; nearly all actives have a fitted effect of over 55% in size
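Chicken DT40 Tdp1-/- cells complemented with human TDP1, 400 cells/well, exposed to compounds plus 20 nM camptothecin for at least 48 h at 37 C; viability read as ATP content by CellTiter-Glo luminescence.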
TDP1 cell noCPT: qHTS for Inhibitors of human tyrosyl-DNA phosphodiesterase 1 (TDP1): qHTS in cells in absence of CPT. 420,000 tested, 15% active. Potency, µM (highest dose often 46.2 µM), for the others: at the highest dose activity change, negative = growth inhibition, usual class: inhibitors. DT40 Tdp1-/- hTDP1 cells, no CPT, ATP luminescence, 48 h. AID 686978, 2013; also: potency is read from the fitted curve at half-maximal effect; nearly all actives have a fitted effect of over 55% in size
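Seeded 400 DT40-hTDP1 cells/well (vehicle DMSO, no 20 nM CPT); pinned compounds; ≥48 hr at 37 °C; CellTiter-Glo luminescence as viability measure.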
* hit, by the source's call; i = inactive; ? = inconclusive; nt = not tested or not shown; [ ] = dose if it differs, or a comment. Compounds with a hit are over-represented: about 21% of the library has one in this group of screens. Unless noted, calls follow the shape of the dose curve; as a rule, active = well fitted curve in the direction sought with a large enough effect; inconclusive = small, poorly fitted or top-dose-only effect, or another doubt; inactive = no such curve, though single readings can be large; an effect the other way counts as inactive or inconclusive. % is scaled to controls: 0 for no effect and ±100 for the full control effect.

SMILES	Gal4-VP16 FLuc	IL1B secr inh	RORgamma inh	ELG1 DNA repair	TDP1 cell CPT	TDP1 cell noCPT
CCN(Cc1ccccc1)C(=S)NC(=O)c1ccccc1Br	1.1µM*	-19	0.79µM*	-28%	?	?
Cc1cnc(CNc2ccnc(-c3ccccc3Cl)n2)cn1	-11%	nt	8%	nt	9%	-5%
CCN(CC)c1ncnc2c1ncn2[C@H]1CN(Cc2ccc(Cl)cc2)C[C@@H](CO)O1	nt	-2	nt	nt	29µM*	16µM*
CCc1nc(CNC(=O)C2CCC(=O)N(CCc3cccc(F)c3)C2)no1 (centres undefined)	-3%	3	1%	24%	-25%	1%
Cc1ccc(F)cc1C(=O)N1CCCCC1c1cc(C(=O)NCc2ccccc2)no1 (centres undefined)	nt	2	nt	nt	13µM*	?
COC(=O)[C@@H]1C[C@@]2(O)[C@H](O)[C@H](O)[C@H](O)C[C@H]2N1Cc1ccc(N2CCN(C)CC2)cc1	4%	nt	13%	nt	nt	nt
COc1ccc(-n2c(C)c([N+](=O)[O-])c3ccc(O)c(CN4CCCCC4)c32)cc1	1%	-68*	-11%	10µM*	16µM*	?
COC(=O)c1ccc2c(=O)n(Cc3ccc(C(=O)NC4CCCC4)cc3)c(=S)[nH]c2c1	26%	17	-6%	?	?	?
CCOc1ccccc1NC(=O)c1cnc(NS(=O)(=O)c2ccccc2)nc1	-7%	11	-1%	1%	-17%	?
CC(=O)NC(C)(c1ccccc1)c1nc(-c2ccc(F)c(Cl)c2)cs1 (centres undefined)	nt	-13	nt	nt	15µM*	23µM*
Cc1ccc(-c2nnc(Nc3cccc(O)c3)c3ccccc23)cc1S(=O)(=O)NCCO	-14%	-16	20%	-17%	-14%	-4%
COc1ccc(NC(=O)Nc2cccc3c2O[C@H](CN(C)S(=O)(=O)c2ccc(OC)cc2)[C@@H](C)CN([C@H](C)CO)C3=O)cc1	nt	-28	nt	21µM*	?	?
CCNC(=S)NNC(=O)CCc1nc2cc(Cl)ccc2n(Cc2ccccc2)c1=O	-10%	-3	6.3µM*	0%	-10%	?
Cc1cccc(C)c1NC(=O)C1(C)CN(S(C)(=O)=O)CC(=O)N1CCc1ccc(O)cc1 (centres undefined)	nt	-22	nt	nt	27%	9%
O=C(CNC(=O)c1ccccc1)N/N=C/c1cccs1	3%	-6	2%	-13%	31%	-3%
Cc1ccc(C(=O)N2CCN(c3ccc([N+](=O)[O-])c(NCc4ccco4)c3)CC2)cc1	0%	-26	28%	-21%	?	16µM*
O=C(NCc1ccccc1)C1CCN(S(=O)(=O)c2ccc3c(c2)CCCN3C(=O)C2CCC2)CC1	nt	nt	nt	nt	16µM*	?
CC(=O)N(C(C)=O)c1ccc2c(c1)OCCO2	nt	-1	nt	nt	5%	7%
O=C(NC(=S)Nc1ccccc1N1CCN(C(=O)c2ccccc2)CC1)c1ccccc1F	?	i	13µM*	-29%	16µM*	18µM*
O=C(Nc1ccc(N2CCN(C(=O)c3ccccc3F)CC2)cc1)c1cncc(Br)c1	-3%	-58*	43%	3.7µM*	?	18µM*
O=C(c1cccc(Cl)c1)N1CCC(c2nc3ccccc3[nH]2)CC1	1%	16	11%	?	6%	?

Source: PubChem
